Reference: PubChem BioAssay AID1948 (National Center for Advancing Translational Sciences (NCATS), 2009)
Out of some 110,000 compounds screened, about 20 (0.02%) were called active. About 2% were inconclusive and are not listed. Calls come from the whole dose curve; as a rule, active = well fitted activation curve with a large enough effect; inconclusive = small, poorly fitted or top-dose-only effect; inactive = no such curve, though single readings can be large or run the other way. What follows is part of a selection rich in actives, with near analogues and random picks from the rest.
Potency is the fitted concentration of half-maximal effect.

Assay: qHTS Assay for Compounds that Induce Erasure of Genomic Imprints;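 for activity change, positive = activation: 0% = negative control wells on the plate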
Conditions: mouse ES Peg3-LacZ reporter, beta-gal luminescence, 40 h; series mostly up to 10.9 µM; activity change, positive = activation: at the top concentration
Source text: qHTS Assay for Compounds that Induce Erasure of Genomic Imprints NIH Chemical Genomics Center [NCGC] NIH Molecular Libraries Screening Centers Network [MLSCN] Assay Submitter (PI): JEFFRIES, SEAN, NCGC, University of Cambridge NCGC Peg3 Imprinting Assay Overview Genomic imprinting is the epigenetic process whereby genes are expressed in a parent of origin fashion. […] Unlike some forms of epigenetic silencing that can be overcome by overexpression of transcription factors, genomic imprinting stably represses the expression of one allele despite potentially high levels of expression from the other allele. […] During mouse embryonic day 11.5 imprints are erased in PGCs so that sex specific imprints can be reestablished during gametogenesis. Embryonic germ (EG) cells can be derived from developing PGCs at embryonic day 11.5 and these cells often lack genomic imprints. […] Embryonic stem (ES) cells are a cell type similar to EG cells in phenotype and transcriptional profile, yet ES cells maintain genomic imprints. This similarity between ES and EG cells prompted us to use ES cells to look for factors which could induce imprint erasure. To investigate the stability of genomic imprinting, ES cells were derived from mice with an insertion of a LacZ-Neomycin reporter construct in the Peg3 locus. Peg3 is an imprinted locus where gene expression is restricted to the paternal allele. […] Using LacZ expression we are able to monitor the state of the Peg3 imprint. In order to dissect the mechanisms involved in imprint erasure using a forward chemical genetics approach we developed a cell based phenotype assay using an endogenous silence imprinted locus. This assay utilizes maternally inherited Peg3LacZ-Neo ES cells by monitoring the LacZ expression from the normally silent Peg3 allele. To facilitate screening, high-density feeder-free ES cell culture has been optimized so that ES cells can be grown in 1536 for over four days without feeding or washes. The assay uses a luminescence based read out for LacZ activity and is a homogenous assay optimal for HTS.
NCGC Peg3 Imprinting Assay Protocol Summary ES cell lines were derived from blastocysts taken from Peg3LacZ-Neo x129 matings. Lines were sexed and genotyped for the Peg3LacZ-Neo allele. Female cells carrying the reporter allele were used in this study. Cells were derived on a layer of mouse embryonic fibroblasts and passaged multiple times before switching to feeder free culture. Cells were maintained feeder free on gelatin coated dishes in DMEM/F12 media supplemented with 15% FBS, 2mM L-glutamine, 100 units/ml penicillin, 100ug/ml streptomycin, 0.1mM MEM nonessential amino acids, 1mM sodium pyruvate, 0.1% sodium bicarbonate, 0.1mM 2-Mercaptoethanol, and 400 units/ml leukemia inhibitory factor (LIF) at 37C with 5% CO2. The assay was performed in 1536-well format. A single luminescence read was taken at the end of the assay and the data was normalized by plate to internal negative controls. Maximum efficacy and AC50 values were calculated from dose-response data using the standard Hill equation. 1536 well plates were filled with 0.5ul of 0.1% gelatin per well, spun down and incubated for at least 30 min at 37C. The ES cells were then trypsini Peg3 1536-well assay protocol: (1)Plate 0.5ul/well 0.1% gelatin in white tissue culture treated 1536-well plates, spin and incubate at 37C for at least 30 min. (2)Add 5ul/well (300 cells) of ES cell suspension from freshly trypsinized cells and incubate at 37C, 5% CO2 for 40 hours. (3)Add 5ul/well of freshly prepared BetaGlo solution and incubate at room temperature for 5 minutes. (4)Read luminescence on the ViewLux plate reader. Keywords Genomic Imprinting, Germ Cells, Embryonic Stem Cell, DNA Methylation, Peg3, qHTS, NIH roadmap, NCGC
For Cc1ccc(-c2cn3c(n2)sc2cc(C(=O)NCc4cccs4)ccc23)c(C)c1, the “activity change, positive = activation” value was 5.34% (inactive).
For CCOC(=O)c1ccc(-c2ccc(/C=C(\C#N)C(=O)Nc3ccc(OCC)cc3)o2)cc1, the “activity change, positive = activation” value was -9.53% (inactive).
With COc1cc(OC)c(NC(=O)c2nc(-c3ccncc3)no2)cc1Cl the “activity change, positive = activation” value was 1.79% (inactive).
With Cc1ccn2c(Nc3ccc4c(c3)OCCO4)c(-c3ccc(C)s3)nc2c1 the “activity change, positive = activation” value was -21.3% (inactive).
In the case of COc1cccc(CNCCSc2nnnn2C)c1OCc1ccccc1Cl, the “activity change, positive = activation” value is reported as -19.5% (inactive).
In the case of CCCCNC(=O)CSc1nc2cc3c(cc2c(=O)n1CCCCCC(=O)NCc1ccc2c(c1)OCO2)OCO3, the “activity change, positive = activation” value is reported as -3.01% (inactive).
In the case of CCOc1ccccc1NC(=O)CCS(=O)(=O)c1cccc2nsnc12, the “activity change, positive = activation” value is reported as -4.98% (inactive).
For CCN(c1ccc(Cl)cc1)S(=O)(=O)c1nnc(NC(=O)c2ccco2)s1, the “activity change, positive = activation” value was -13.6% (inactive).
With O=C(Nc1ccc(F)cc1F)c1cnn(-c2ccc(F)cc2)c1-n1cccc1 the “activity change, positive = activation” value was 4.84% (inactive).
For COc1ccc(S(=O)(=O)NCc2cccn2Cc2cccc(C)c2)cc1, the “activity change, positive = activation” value was -13.3% (inactive).
With Cc1ccc(CN2C(=O)SC(Nc3ccccc3)C2=O)cc1 (configuration not stated) the “activity change, positive = activation” value was 3.26% (inactive).
For COc1cccc(Cn2c(CNS(=O)(=O)c3ccc(Cl)s3)nc3cccnc32)c1, the “activity change, positive = activation” value was 5.91% (inactive).
In the case of Cc1ccccc1C(=O)Nc1sc2c(c1C(=O)N1CCC(C)CC1)CCCC2, the “activity change, positive = activation” value is reported as -10.6% (inactive).
In the case of CCOc1ccc(CNC(=O)c2ccc(CS(=O)c3ccccc3)o2)cc1 (configuration not stated), the “activity change, positive = activation” value is reported as -14.1% (inactive).
With Cc1c(-c2nsc(NC(=O)c3cccc(Cl)c3)n2)nnn1-c1ccccc1C(F)(F)F the “activity change, positive = activation” value was 11.8% (inactive).
For COc1ccc(CNc2nc(-c3ccc(Cl)cc3)nn2S(=O)(=O)c2ccc(C)cc2)cc1, the “activity change, positive = activation” value was -11.7% (inactive).
In the case of Cc1ccc(S(=O)(=O)N(CC(=O)Nc2ccc(Cl)cc2Cl)c2ccccc2C)cc1, the “activity change, positive = activation” value is reported as -14.6% (inactive).
For COc1cc(NC(=O)CCNC(=O)Cn2ccc3ccccc3c2=O)cc(OC)c1OC, the “activity change, positive = activation” value was -5.74% (inactive).
For CCSc1ncc(Cl)c(C(=O)Nc2c(C(=O)c3ccccc3)oc3ccccc23)n1, the “activity change, positive = activation” value was -6.33% (inactive).
In the case of Cc1oc2ncn(CC(C)C)c(=O)c2c1C(=O)N1CCN(c2ccccc2F)CC1, the “activity change, positive = activation” value is reported as 19.9% (inactive).
With Cc1cc(C)c(-c2n[nH]c3c2C(c2ccccc2F)N(CCO)C3=O)c(O)c1 (configuration not stated) the “activity change, positive = activation” value was -12.1% (inactive).
In the case of CC(C)Oc1ccc(CNC(=O)C2CCN(c3nc4ccccc4n(C)c3=O)CC2)cc1, the “activity change, positive = activation” value is reported as -2.14% (inactive).
For CCOc1cc(-c2nnc(SCC(=O)NC3CCCC3)nc2-c2ccc(OC)c(OCC)c2)ccc1OC, the “activity change, positive = activation” value was -9.78% (inactive).
In the case of CCC(=O)Nc1cccc(-c2nc3cc(C)ccc3o2)c1, the “activity change, positive = activation” value is reported as -34% (inactive).
For Cc1ccc(C)c(N2CCN(C(=O)Cn3ncc4c(=O)oc5ccc(C)cc5c43)CC2)c1, the “activity change, positive = activation” value was -13.6% (inactive).
With O=C1CC(c2ccc(F)cc2F)c2cc3c(cc2N1)OCO3 (configuration not stated) the “activity change, positive = activation” value was -10.5% (inactive).
In the case of Cc1nc2cnc(Nc3ccccc3)nc2n(Cc2ccc(F)cc2)c1=O, the Potency is reported as 3.16 µM (active).
For COc1ccccc1-n1c(-c2ccc(C)cc2)cn2c3c(=O)n(C)c(=O)n(C)c3nc12, the “activity change, positive = activation” value was 9.66% (inactive).
With O=S(=O)(c1ccc2nc(N3CCN(c4cccc(Cl)c4)CC3)ccc2c1)N1CCCCC1 the “activity change, positive = activation” value was -6.86% (inactive).
In the case of O=C(c1cccs1)c1cn(CCOc2ccc(Cl)cc2)c2ccccc12, the “activity change, positive = activation” value is reported as -14.8% (inactive).
With CCOc1ccc(CNC(=O)C2CCCN(c3nnc(C)c4c(C)n(-c5ccccc5)nc34)C2)cc1 (configuration not stated) the “activity change, positive = activation” value was -17.4% (inactive).
In the case of Cc1ccc(C(=O)COC(=O)C(Cc2c[nH]c3ccccc23)NC(=O)c2ccc(Br)cc2)cc1 (configuration not stated), the “activity change, positive = activation” value is reported as -23.6% (inactive).
For COc1ccc(CN2C(=O)C(NC(=O)c3cccc(C)c3)(C(F)(F)F)N=C2c2ccccc2)cc1 (configuration not stated), the “activity change, positive = activation” value was 9.97% (inactive).
For Cc1nc2cnc(Nc3ccccc3)nc2n(C[C@H]2CCCO2)c1=O, the “activity change, positive = activation” value was -2.6% [at 60.7 µM] (inactive).
For Cc1ccc(C)c(NC(=O)CSC2=Nc3ccccc3N=C(c3ccc(F)cc3)C2)c1, the “activity change, positive = activation” value was -7.52% (inactive).
With CCC(=O)N1CCc2cc(Br)cc(S(=O)(=O)CCC(=O)NCCc3ccc(OC)c(OC)c3)c21 the “activity change, positive = activation” value was 5.01% (inactive).
With Cc1nn(-c2ccc(N3CCCCC3)nn2)c(C)c1CCC(=O)NCc1ccc(F)cc1 the “activity change, positive = activation” value was -10.3% (inactive).
For CCCC(=O)Nc1ccc(NC(=O)c2sc3ccccc3c2Cl)cc1, the “activity change, positive = activation” value was -17.3% (inactive).
In the case of Cc1nnc(C)n1-c1ccc(C(=O)Nc2cccc(Br)c2)cc1, the “activity change, positive = activation” value is reported as -11.1% (inactive).
For CCOC(=O)c1ccccc1NC(=O)c1nn(-c2ccc(OC)c(Cl)c2)c(=O)c2c1c1ccccc1n2C, the “activity change, positive = activation” value was 22.8% (inactive).
With Cc1ccc(CN(C(=O)c2ccccc2[N+](=O)[O-])c2ccccn2)cc1 the “activity change, positive = activation” value was -12.4% (inactive).
For Cc1cc(C)cc(NC(=O)CCS(=O)(=O)c2cc3c4c(c2)CCN4C(=O)CC3)c1, the “activity change, positive = activation” value was -5.47% (inactive).
With CSc1nc(=O)c2c(n1C)NC(=O)CC2c1ccccc1OC(C)C (configuration not stated) the “activity change, positive = activation” value was -5.06% (inactive).
For CCOC(=O)C1CCCN(C(=O)c2ccc3c(c2)sc2nc(-c4ccc(CC)cc4)cn23)C1 (configuration not stated), the “activity change, positive = activation” value was -15.9% (inactive).
For CCSc1nnc2c(n1)OC(c1ccc(OCC(=O)O)cc1)Nc1ccccc1-2 (configuration not stated), the “activity change, positive = activation” value was -3.64% (inactive).
With O=c1cnc2cnc(Nc3ccccc3)nc2n1Cc1ccc(F)cc1 the “activity change, positive = activation” value was -5.91% [at 60.7 µM] (inactive).
With COc1ccccc1CNC(=O)NCc1noc2ccc(C)cc12 the “activity change, positive = activation” value was -12.8% (inactive).
With Cc1cc(NC(=O)c2cccc(Cl)c2)ccc1-c1cc2ccccc2oc1=O the “activity change, positive = activation” value was -17.4% (inactive).
With Cc1ccc(S(=O)(=O)N2CCC(Oc3ccc(-n4cnnn4)cc3)CC2)cc1 the “activity change, positive = activation” value was -8.14% (inactive).
With CC1CCCCN1S(=O)(=O)c1ccc(F)c(C(=O)Nc2ccccc2C(F)(F)F)c1 (configuration not stated) the “activity change, positive = activation” value was 15.3% (inactive).
For Cc1cccc(C(=O)N2c3nc(-c4ccco4)nn3C3(CCCCC3)[C@@H]3CCCC[C@@H]32)c1, the “activity change, positive = activation” value was -2.39% (inactive).
With CCCn1c(NCc2ccccc2F)nc2ccccc21 the “activity change, positive = activation” value was -8.61% (inactive).
With Cc1ccc(C(=O)NCCSc2c(C)[nH]c3ccccc23)cc1C the “activity change, positive = activation” value was -7.06% (inactive).
With Cc1ccc(-n2nc(CO)c(C(=O)NCCc3ccccc3)n2)cc1 the “activity change, positive = activation” value was -11.8% (inactive).
With Cc1cccc(CC(=O)Nc2cccc(-c3cn4cccnc4n3)c2)c1 the “activity change, positive = activation” value was 27.8% (inactive).
For COC(=O)c1ccccc1NC(=O)c1ccc2c(=O)n3c(nc2c1)CCCCC3, the “activity change, positive = activation” value was -6.07% (inactive).
For Cc1ccc(C)c(N2CCN(C(c3ccccc3)c3nnc(-c4ccccc4)o3)CC2)c1 (configuration not stated), the “activity change, positive = activation” value was -8.5% (inactive).
For Cc1c(CNC2CCCCC2)c(C(=O)O)c(C)n1Cc1cccc(Cl)c1, the “activity change, positive = activation” value was -11% (inactive).
With Cc1ccc(NC(=O)Nc2sc3nc4n(c(=O)c3c2C)CCC(C)CC4)c(Cl)c1 (configuration not stated) the “activity change, positive = activation” value was -5.4% (inactive).
With COc1ccc(OC)c(NC(=O)/C=C/c2ccc(C)o2)c1 the “activity change, positive = activation” value was 7.39% (inactive).
For O=C(O)c1ccc2c(c1)N(Cc1ccc(F)cc1)C(=O)c1ccccc1S2=O (configuration not stated), the “activity change, positive = activation” value was -14.8% (inactive).
With Cc1cccc(C(C)C)c1NC(=O)C(NS(=O)(=O)c1cccc2nsnc12)c1ccccc1 (configuration not stated) the “activity change, positive = activation” value was -5.37% (inactive).
